Measurements taken from PubChem BioAssay (Tox21).
“And” between values parts separate entries of the source, which are not always exact repeats. Equal entries are not always repeated. Inconclusive results are not listed. A call without a number means that no potency is given here. The source made the active and inactive calls. Calls come from the whole dose curve; as a rule, active = well fitted curve in the direction sought with a large enough effect in the repeat runs; inconclusive = weak or mixed curves; inactive = no such curve, though single readings can be large; an effect the other way counts as inactive or inconclusive.

Assay: qHTS RealTime-Glo MT Cell Viability Assay in HepG2 cells - 16 hour (AID 1224885)
Details: RealTime-Glo luminescence; series mostly up to 76.8 µM
Method in brief: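 HepG2 cells (600/well) were dispensed with RealTime-Glo reagents, incubated 5 h at 37 °C, then treated with compounds in DMSO for up to 40 h. Nonlytic NanoLuc luminescence reflecting viable cells was read at each stated time point.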
Note: nearly all actives have a fitted effect of over 50% in size.
Potency is the fitted concentration of half-maximal effect.

Structure (SMILES)	Potency
C=CC(C)(CCC=C(C)C)OC(=O)c1ccccc1N (stereo not drawn)	inactive
O=C(N/N=C/c1ccc([N+](=O)[O-])o1)c1cc([N+](=O)[O-])cc([N+](=O)[O-])c1O	inactive
CC(O)CN1CCN(CC(=O)[O-])CCN(CC(=O)[O-])CCN(CC(=O)[O-])CC1.[Gd+3] (stereo not drawn)	inactive
CCc1cnc(C2=NC(C)(C(C)C)C(=O)N2)c(C(=O)O)c1 (stereo not drawn)	inactive
CCOP(=O)(SC(C)CC)N1CCSC1=O (stereo not drawn)	inactive
CCCCCCCCn1sccc1=O	43.7 µM (active) and 16.2 µM (active)
C1CS1	inactive
CN(C)c1ccc(N=O)cc1	55.1 µM (active) and 43.6 µM (active)
CC(C)(C)NCC(O)c1cc(Cl)c(N)c(C(F)(F)F)c1 (stereo not drawn)	inactive
Cc1ncc(C[n+]2csc(CCO)c2C)c(N)n1	inactive
CCC1CCC(=O)O1 (stereo not drawn)	inactive
CC1(C)CC(=O)CC(C)(C)N1[O]	inactive
O=C(O)C(Cl)(Cl)Br	inactive
CC1(C)[C@H](C(=O)O[C@H](C#N)c2cccc(Oc3ccccc3)c2)[C@@H]1C=C(Br)Br	inactive
Nc1ccccc1C(=O)OCCc1ccccc1	inactive
CN1CC[C@]23c4c5ccc(O)c4O[C@H]2[C@@H](O)CC[C@H]3[C@H]1C5	inactive
C[C@H]1O[C@H](OC2[C@@H](O)[C@@H](O)C(O)[C@H](O)[C@H]2O)[C@@H](N)C[C@@H]1N=C(N)C(=O)O (stereo partly drawn)	inactive
CC(C)c1ccc(OP(=O)(Oc2ccc(C(C)C)cc2)Oc2ccc(C(C)C)cc2)cc1	inactive
CCOP(=O)(O)C(N)=O	inactive
SCc1ccccc1	inactive

Structure (SMILES)	Potency
N#CC1(N=NC2(C#N)CCCCC2)CCCCC1	inactive
CC(C)(C)OOC(C)(C)CCC(C)(C)OOC(C)(C)C	inactive
CC(C)(C#N)C(C)(C)C#N	inactive
CCCCNC(=O)OCC#CI	10.9 µM (active) and 4.9 µM (active)
Cc1cnc(C2=NC(C)(C(C)C)C(=O)N2)c(C(=O)O)c1 (stereo not drawn)	inactive
O=C(N[C@H]1CN2CCC1CC2)c1ccc2c(c1)OCCO2	inactive
O=C1NC(=O)C(=O)C(=O)N1	inactive
Cc1ccc(N)c(C)c1	inactive
CCOP(=S)(S)OCC	inactive
CCC[N+](CCC)(CCC)CCC	inactive
C=CCOCC1CO1 (stereo not drawn)	inactive
CN1C[C@H](C(=O)N[C@]2(C)O[C@@]3(O)[C@@H]4CCCN4C(=O)[C@H](Cc4ccccc4)N3C2=O)C=C2c3cccc4[nH]cc(c34)C[C@H]21	19.6 µM (active)
COC(=O)C1(O)c2ccccc2-c2ccccc21	inactive
CNC(=O)Oc1cccc(N=CN(C)C)c1	inactive
Cc1cccc(C)c1NC1=NCCCS1	inactive
CC(CC(C(N)=O)(c1ccccc1)c1ccccc1)N(C)C (stereo not drawn)	inactive
COC1=CC(=O)O[C@@H](/C=C/c2ccc3c(c2)OCO3)C1	inactive
CCOC(=O)C1OC1(C)c1ccccc1 (stereo not drawn)	inactive
c1ccc2c(c1)-c1cccc3cccc-2c13	inactive

Assay: qHTS RealTime-Glo MT Cell Viability Assay in HEK293 cells - 24 hour (AID 1224886)
Details: RealTime-Glo luminescence; series mostly up to 76.8 µM
Method in brief: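 HEK293 cells seeded with NanoLuc/prosubstrate reagent, rested 5 h at 37 C, then dosed and kept at 37 C up to 40 h. Nonlytic real-time luminescence from viable cells read at 0, 8, 16, 24, 32 and 40 h.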

Structure (SMILES)	Potency
C=CC(C)(CCC=C(C)C)OC(=O)c1ccccc1N (stereo not drawn)	inactive
O=C(N/N=C/c1ccc([N+](=O)[O-])o1)c1cc([N+](=O)[O-])cc([N+](=O)[O-])c1O	inactive
CC(O)CN1CCN(CC(=O)[O-])CCN(CC(=O)[O-])CCN(CC(=O)[O-])CC1.[Gd+3] (stereo not drawn)	inactive
CCc1cnc(C2=NC(C)(C(C)C)C(=O)N2)c(C(=O)O)c1 (stereo not drawn)	inactive
CCOP(=O)(SC(C)CC)N1CCSC1=O (stereo not drawn)	inactive
CCCCCCCCn1sccc1=O	12.3 µM (active) and 12.9 µM (active)
C1CS1	inactive
CN(C)c1ccc(N=O)cc1	15.5 µM (active) and 24.5 µM (active)
CC(C)(C)NCC(O)c1cc(Cl)c(N)c(C(F)(F)F)c1 (stereo not drawn)	inactive
Cc1ncc(C[n+]2csc(CCO)c2C)c(N)n1	inactive
CCC1CCC(=O)O1 (stereo not drawn)	inactive
CC1(C)CC(=O)CC(C)(C)N1[O]	inactive
O=C(O)C(Cl)(Cl)Br	inactive
CC1(C)[C@H](C(=O)O[C@H](C#N)c2cccc(Oc3ccccc3)c2)[C@@H]1C=C(Br)Br	inactive
Nc1ccccc1C(=O)OCCc1ccccc1	21.9 µM (active)
CN1CC[C@]23c4c5ccc(O)c4O[C@H]2[C@@H](O)CC[C@H]3[C@H]1C5	inactive
C[C@H]1O[C@H](OC2[C@@H](O)[C@@H](O)C(O)[C@H](O)[C@H]2O)[C@@H](N)C[C@@H]1N=C(N)C(=O)O (stereo partly drawn)	inactive
CC(C)c1ccc(OP(=O)(Oc2ccc(C(C)C)cc2)Oc2ccc(C(C)C)cc2)cc1	inactive
CCOP(=O)(O)C(N)=O	inactive
SCc1ccccc1	inactive

Structure (SMILES)	Potency
N#CC1(N=NC2(C#N)CCCCC2)CCCCC1	inactive
CC(C)(C)OOC(C)(C)CCC(C)(C)OOC(C)(C)C	inactive
CC(C)(C#N)C(C)(C)C#N	inactive
CCCCNC(=O)OCC#CI	21.8 µM (active) and 21.9 µM (active)
Cc1cnc(C2=NC(C)(C(C)C)C(=O)N2)c(C(=O)O)c1 (stereo not drawn)	inactive
O=C(N[C@H]1CN2CCC1CC2)c1ccc2c(c1)OCCO2	inactive
O=C1NC(=O)C(=O)C(=O)N1	inactive
Cc1ccc(N)c(C)c1	inactive
CCOP(=S)(S)OCC	inactive
CCC[N+](CCC)(CCC)CCC	inactive
C=CCOCC1CO1 (stereo not drawn)	inactive
CN1C[C@H](C(=O)N[C@]2(C)O[C@@]3(O)[C@@H]4CCCN4C(=O)[C@H](Cc4ccccc4)N3C2=O)C=C2c3cccc4[nH]cc(c34)C[C@H]21	inactive
COC(=O)C1(O)c2ccccc2-c2ccccc21	inactive
CNC(=O)Oc1cccc(N=CN(C)C)c1	inactive
Cc1cccc(C)c1NC1=NCCCS1	inactive
CC(CC(C(N)=O)(c1ccccc1)c1ccccc1)N(C)C (stereo not drawn)	inactive
COC1=CC(=O)O[C@@H](/C=C/c2ccc3c(c2)OCO3)C1	inactive
CCOC(=O)C1OC1(C)c1ccccc1 (stereo not drawn)	inactive
c1ccc2c(c1)-c1cccc3cccc-2c13	inactive
